Source: PubChem
tim10-1 inh: tim10-1 yeast growth inhibition. 330,000 compounds, 2.2% hits. inhibition, % at 20 µM. AID 463190. S. cerevisiae tim10-1 ts strain growth, BacTiter-Glo, 24 h;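 active means inhibition of at least 40%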;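 further: mutant grown at 25 °C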
EBI2 antag: antagonists of human EBI2 receptor; P32249; EBI2 beta-arrestin recruitment, luminescence, 7a,25-OHC stimulated; inhibition, % at 5 µM; 360,000 compounds, 0.81% hits; in the data active means inhibition above about 38%;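 further: enzyme fragment complementation signal reports receptor beta-arrestin coupling in cells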
Target sequence (P32249 whole entry, looked up, the tested form may be a part): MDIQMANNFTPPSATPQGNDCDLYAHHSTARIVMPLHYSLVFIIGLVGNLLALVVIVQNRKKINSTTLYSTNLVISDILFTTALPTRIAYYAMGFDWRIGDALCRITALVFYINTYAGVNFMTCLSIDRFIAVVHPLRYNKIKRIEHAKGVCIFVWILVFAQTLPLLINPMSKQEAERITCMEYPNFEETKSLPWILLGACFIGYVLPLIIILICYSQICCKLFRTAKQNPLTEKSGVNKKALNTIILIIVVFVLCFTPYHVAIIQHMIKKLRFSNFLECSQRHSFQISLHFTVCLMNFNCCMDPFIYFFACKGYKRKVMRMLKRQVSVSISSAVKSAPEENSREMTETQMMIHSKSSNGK
SKKanGAS inh: SKKanGAS growth inhibition; S. pyogenes SKKanGAS, kanamycin growth, BacTiter-Glo, 6 h; AID 1662; inhibition, % at 7.5 µM; 300,000 compounds, 1.3% hits;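 active means mean replicate score, as percent of positive control median, at least 50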;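 further: strain carries kanamycin resistance gene driven by streptokinase promoter and grows in 40 µg/ml kanamycin; loss of luminescence reflects streptokinase promoter inhibition or plain growth inhibition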
PfHsp90 set2: reduces growth (ATP signal) of yeast expressing P. falciparum Hsp90 | S. cerevisiae expressing PfHsp90, BacTiter-Glo ATP, 48 h; yeast lacking PDR1 and PDR3 efflux regulators | inhibition, % at 9.4 µM | 310,000 compounds, 0.32% hits | AID 504621;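 active means every replicate shows inhibition above about 80%, whatever the replicate mean, limit read from the data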
TIM10 inh: inhibits growth of TIM10 yeast strain. inhibition, % at 10 µM. AID 463195. S. cerevisiae TIM10 strain growth, BacTiter-Glo luminescence, 24 h. 330,000 compounds, 1.4% hits;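 active means inhibition of 40% or more at the single tested concentration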;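 further: wild-type TIM10 isogenic control strain grown at permissive 25 °C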
tim23-1 inh: tim23-1 yeast growth inhibition; 330,000 compounds, 1.3% hits; inhibition, % at 20 µM; S. cerevisiae tim23-1 growth, BacTiter-Glo luminescence, 24 h;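 active means growth inhibition of the mutant yeast at or above 50%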;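 further: temperature-sensitive mutant grown at 25 °C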
tim10-1 confirm: confirmation of tim10-1 mutant yeast growth inhibitors. shares compounds with tim10-1 inh. S. cerevisiae tim10-1 ts strain growth, BacTiter-Glo, 24 h. inhibition, % at 20 µM. 7,400 compounds, 56% hits. AID 463213;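 active means inhibition of yeast growth at or above a set limit in either of two repeat tests at 20 µM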;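 further: tim10-1 mutant grown at permissive 25 °C to find synthetic lethal compounds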
TIM10 conf: TIM10 yeast growth inhibition, confirmed; shares compounds with TIM10 inh; S. cerevisiae tim10 strain growth, BacTiter-Glo luminescence, 24 h; inhibition, % at 10 µM; 4,600 compounds, 63% hits; AID 463215;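 active means inhibition of yeast growth at or above a set limit in either of two replicates at 10 µM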; further: this counterscreen used the strain with wild-type TIM10
Of the large screens only hits and unclear results are named; the others gave an inactive call (follow-up assays come after a bar, where shown). Hits are enriched below; roughly 4.7% of the tested compounds scored in any of these assays.

COc1ccc(N2C(=O)CC(N(C)CCc3ccc(OC)c(OC)c3)C2=O)cc1 (centres undefined)	none
N#Cc1nc(-c2cccs2)oc1NCCc1ccccc1	tim10-1 inh 57, TIM10 inh 65 (no result: PfHsp90 set2) | tim10-1 confirm 38 | TIM10 conf 68
CC(=O)Oc1ccc(/C=C2\N=C(C3CCCCC3)OC2=O)cc1	tim10-1 inh 46, TIM10 inh 56 | tim10-1 confirm 46 | TIM10 conf 41
COc1ccc(C2CC2/C(=N/OC(=O)c2cccs2)c2ccccc2)cc1 (centres undefined)	tim10-1 inh 63.2, TIM10 inh 63.4 | tim10-1 confirm 59.0 | TIM10 conf 63.9
CCOc1ccc(N2C(=O)CC(N)C2=O)cc1 (centres undefined)	tim10-1 inh 73, TIM10 inh 72 (no result: SKKanGAS inh) | tim10-1 confirm 69 | TIM10 conf 70
CC(C)(C)c1cc(CCC(=O)NN)cc(C(C)(C)C)c1O	none (no result: PfHsp90 set2)
C[C@@H]1ON(C)[C@H]2C[C@H]3c4[nH]c5ccccc5c4CCN3C[C@@H]12	none (no result: tim10-1 inh, SKKanGAS inh, PfHsp90 set2, TIM10 inh, tim23-1 inh)
O=C1CSC(c2ccc(Cl)cc2Cl)N1c1ccccn1 (centres undefined)	none
CN(C)CCCNS(=O)(=O)c1ccc(N2CCC(c3ccc(Cl)cc3)=N2)cc1	tim10-1 inh 58.9, TIM10 inh 51.7 (no result: EBI2 antag, PfHsp90 set2) | tim10-1 confirm 39.9 | TIM10 conf 50.3
CN(C)CCCN(C(=O)C1COc2ccccc2O1)c1nc2cc3c(cc2s1)OCO3 (centres undefined)	tim10-1 inh 55.9, TIM10 inh 55.0 | tim10-1 confirm 48.6 | TIM10 conf 44.0
CC(=O)Nc1nc(C)c(CCC2OCCO2)c(=O)[nH]1	none
COc1cc(Nc2c3ccccc3nc3ccccc23)cc(OC)c1OC	tim10-1 inh 78, TIM10 inh 60 | tim10-1 confirm 76 | TIM10 conf 38
COc1ccc(S(=O)(=O)n2nc(OC(=O)c3cccs3)cc2N)cc1	tim10-1 inh 45, TIM10 inh 44 | tim10-1 confirm 31 | TIM10 conf 52
N#C/C(=C\c1cccnc1)c1ccccn1	none
O=C(NC(=S)Nn1cnc2c(cnn2-c2ccccc2)c1=O)c1ccc(Cl)cc1	none
O=C(OCC(=O)N(C1CCCCC1)C1CCCCC1)c1cnccn1	none
N#C/C(=C\c1ccc([N+](=O)[O-])o1)C(=O)Nc1ccc(F)cc1	tim10-1 inh 54.7, PfHsp90 set2 105.5, TIM10 inh 79.1 | tim10-1 confirm 46.9 | TIM10 conf 96.0
CCCc1cc(-c2nc(-c3ccc(Cl)cc3)cs2)ccn1	tim10-1 inh 46.5, TIM10 inh 51.1 | tim10-1 confirm 44.8 | TIM10 conf 43.1
COC(=O)C1(Cc2cc(-c3ccc(Cl)cc3)no2)CCN(C(=O)OC(C)(C)C)CC1	tim10-1 inh 54, TIM10 inh 44 | tim10-1 confirm 45 | TIM10 conf 40
COc1ccccc1CC(=O)O/N=C(\N)Cc1cccc2ccccc12	tim10-1 inh 67, TIM10 inh 56 (no result: PfHsp90 set2) | tim10-1 confirm 53 | TIM10 conf 62
COc1ccc(C(=O)C2CCN(C(=O)c3ccc(F)cc3)CC2)cc1	none
COC(=O)C(C(C)=O)C1=C/C(=N\S(=O)(=O)c2ccc(C)cc2)c2ccccc2C1=O (centres undefined)	tim10-1 inh 40.1, TIM10 inh 42.8 | tim10-1 confirm 40.9 | TIM10 conf inactive
Cc1nn(CC(=O)NC2(C#N)CCCCC2)c(C)c1[N+](=O)[O-]	none (no result: SKKanGAS inh)
CCCN(S(=O)(=O)c1ccccc1F)S(=O)(=O)c1ccccc1Br	none
CCOc1ccc(NC2=CC(=O)CC(c3ccco3)C2)cc1 (centres undefined)	none (no result: PfHsp90 set2)
COc1ccc(S(=O)(=O)c2ccc(O)cc2)cc1	none (no result: PfHsp90 set2)
CSc1cccc(N2C(=O)C3CCCN3C2=S)c1 (centres undefined)	none
O=c1oc2ccccc2nc1/C=C(O)/C=C\c1ccccc1	tim10-1 inh 58, TIM10 inh 45 (no result: PfHsp90 set2) | tim10-1 confirm 46 | TIM10 conf 44
CCCN(CCC)C(=S)NC(=O)c1ccc(Cl)cc1Cl	tim10-1 inh 54, TIM10 inh 40 | tim10-1 confirm inactive | TIM10 conf 37
O=[N+]([O-])c1cc(S(=O)(=O)C(F)(F)F)ccc1Sc1nc2ccccc2s1	tim10-1 inh 45.2, SKKanGAS inh 89.3, PfHsp90 set2 108.5, TIM10 inh 54.7 | tim10-1 confirm 73.8 | TIM10 conf 75.2
CCOC(=O)C(=O)Nc1nccs1	none
CCCS(=O)(=O)NC(=O)C1(C)CCCN(C(=O)COc2ccccc2)C1 (centres undefined)	none (no result: tim10-1 inh, SKKanGAS inh, PfHsp90 set2, TIM10 inh, tim23-1 inh)
O=C(/C(=C/O)N=Nc1ccccc1Cl)c1ccccc1	tim10-1 inh 43, TIM10 inh 91 | tim10-1 confirm inactive | TIM10 conf inactive
COc1ccccc1CNC(=O)C(C)n1cccc1C(=O)c1ccccc1 (centres undefined)	none
Cc1ccc(NC(=O)C2(C)CCN2C(=O)CC(c2ccccc2)c2ccccc2)cc1 (centres undefined)	none (no result: tim10-1 inh, SKKanGAS inh, PfHsp90 set2, TIM10 inh, tim23-1 inh)
O=C(N/N=C/c1ccccn1)c1cc([N+](=O)[O-])cc([N+](=O)[O-])c1	tim10-1 inh 42, TIM10 inh 48 | tim10-1 confirm inactive | TIM10 conf inactive
Cc1ccc(/C(N)=N/OC(=O)c2ccc3ccccc3c2)cc1	tim10-1 inh 54, TIM10 inh 55 | tim10-1 confirm 53 | TIM10 conf 66
CCOC(=O)c1ccc2[nH]c3c(c2c1)CCCC3C(=O)OCC (centres undefined)	none
O=C(CN(Cc1ccc(Br)cc1)S(=O)(=O)c1ccccc1)NCc1cccnc1	none
CO/N=C/c1ccc(Sc2ccccc2N)c([N+](=O)[O-])c1	tim10-1 inh 49, TIM10 inh 44 | tim10-1 confirm 35 | TIM10 conf inactive
O=C(CNC(=O)C1COc2ccccc2O1)Nc1ccc(F)c(F)c1 (centres undefined)	none (no result: SKKanGAS inh, PfHsp90 set2)
COc1ccc(N2CCN(C(=O)COC(=O)[C@@H](NC(=O)c3c(F)cccc3F)C(C)C)CC2)cc1	none (no result: tim10-1 inh, SKKanGAS inh, TIM10 inh, tim23-1 inh)
Cc1ccc2nc(-c3ccc(Br)o3)oc(=O)c2c1	tim10-1 inh 41, TIM10 inh 48 | tim10-1 confirm 35 | TIM10 conf 33
COc1ccccc1-c1cc(C(F)(F)F)nc(S(=O)(=O)CCCC(=O)N2CCCCC2C)n1 (centres undefined)	tim10-1 inh 42, TIM10 inh 41 | tim10-1 confirm inactive | TIM10 conf inactive
